Several values for one entry are separate records, joined by “and”; a condition that tells them apart may be missing. Equal entries are not always repeated. Records with an inconclusive call do not appear. Activity calls are given as the source filed them. Calls come from the whole dose curve.
Assay: qHTS Assay for Lipid Storage Modulators (AID 1519); for activity change, negative = inhibition: % is set by controls: 0 for no effect and ±100 for the full control effect
Settings: Drosophila S3 cells, BODIPY lipid droplet/cell ratio, laser cytometry, cells loaded with oleic acid; for activity change, negative = inhibition: at 57.5 µM (top of the series)
From the text: NIH Molecular Libraries Probe Production Centers Network [MLPCN]
NIH Chemical Genomics Center [NCGC]
Assay Submitter (PI): Beller, Mathias; Max-Planck-Institut fur Biophysikalische Chemie
NCGC Assay Overview: Storing lipids as a reservoir for energy or the anabolism of elementary metabolites is a common feature of probably all cells and is conserved from bacteria to humans. The universal cellular lipid storage organelle is the so-called lipid storage droplet (LD). Although ubiquitous, LDs share a simple structure composed of a hydrophobic core that harbors the storage lipids, which is shielded by a droplet-specific phospholipid monolayer to which proteins are attached. The current model of LD biogenesis involves an incorporation of the lipid core into the membrane leaflets of the endoplasmic reticulum (ER) followed by a subsequent budding-like maturation of a LD, which ultimately pinches off. Once released, LD volume can increase by localized lipogenesis or fusion of existing droplets. Storage lipids are re-mobilized enzymatically by lipase activity. Lipase regulation in the adipocyte is heavily studied and involves multiple components including catecholamine signaling, the LD-associated proteins Perilipin and comparative gene identification-58 (CGI-58) and at least two lipases named hormone sensitive lipase (HSL) and adipocyte triglyceride lipase (ATGL). LD regulation outside of the adipocyte is poorly understood and only few components are known. However, there is an urgent need to learn more about ectopic fat depots as mislocalized storage of lipids, for example in the liver or muscle, is an eminent health problem associated with insulin resistance or the metabolic syndrome. We developed a laser-scanning cytometer assay to enable 1,536-well screening and combined the results of the small molecules screen with an RNAi database based on lipid storage.
NCGC Assay Protocol Summary:
We dispensed 4 uL of cells at 1.25 x 10^6 cells/mL into LoBase Aurora COC 1,536-well plates (black walled, clear bottom) with a bottle-valve solenoid-based dispenser (Aurora) to obtain 5,000 cells/well. Triacsin C (Sigma-Aldrich T-4540), an inhibitor of long-chain fatty acyl CoA synthetase that blocks synthesis of triglycerides, was used as a positive control for lipid under-storage. A total of 23 nL of compound solution of different concentrations were transferred to the assay plates using a Kalypsys pin tool equipped with a 1,536-pin array containing 10-nL slotted pins (FP1S10, 0.457-mm diameter, 50.8 mm long; V&P Scientific). One microliter of oleic acid (400 uM) was added, and the plate was lidded with stainless steel rubber gasket lined lids containing pinholes. […] Fluorescence was detected by excitation of the fluorophores with a 488-nm laser on an Acumen Explorer (TTP Lab Tech). The total intensity in channel 1 (500-530 nm) reflected lipid droplet accumulation. […] The ratio of the total intensity in PMT channel 1 over total intensity of channel 3 was also calculated. Percent activity was computed relative to an internal control (100% inhibited lipid droplet deposition due to the presence of 20 uM Triacsin C), which was added to 32 wells/plate.

[1] = measured here: cell count channel max response
[2] = measured here: lipid channel max response

Row | SMILES | activity change, negative = inhibition | max response [1] | max response [2]
1 | N=C(N)SCCN | 1.32% (inactive) and 3.68% (inactive) | 9.1% and -2.48% | 12% and 0.318%
2 | N[C@H](C(=O)O)[C@H](O)C(=O)O | 1.02% (inactive) | -11.9% | -6.36%
3 | Oc1cc2c(cc1O)C(c1ccccc1)CNCC2 (configuration not stated) | 4.39% (inactive) and 0.147% (inactive) | 1.14% and -18.7% | 16.2% and -20.2%
4 | CC1CNCCN1S(=O)(=O)c1cccc2cnccc12 (configuration not stated) | -0.941% (inactive) | 3.07% | 3.63%
5 | NC/C=C\C(=O)O | 4.68% (inactive) and 0.384% (inactive) | -7.52% and 26.3% | -6.79% and 26.6%
6 | NCCCNCCCCNCCCN | 1.21% (inactive) | 9.8% | 13.5%
7 | NC(Cc1cccc(-c2ccccc2CP(=O)(O)O)c1)C(=O)O (configuration not stated) | 1.29% (inactive) | 44.3% | 44.8%
8 | N#Cc1cc2nc(O)c(O)nc2cc1[N+](=O)[O-] | 3.63% (inactive) and -0.314% (inactive) | 13.7% and -35.1% | 18.1% and -33.4%
9 | CC(C)(CO)Cc1cc(C(C)(C)C)c(O)c(C(C)(C)C)c1 | -0.753% (inactive) | -30.7% | -34%
10 | O=C(O)C1CCNCC1 | -0.0209% (inactive) | 11.3% | 10%
11 | Cc1cc2c(cc1Cl)N(C(=O)Nc1ccnc3ccccc13)CC2 | 3.56% (inactive) | 57.9% | 64%
12 | Clc1nccc2c1ccc1ccccc12 | -1.52% (inactive) | -15.2% | -17.8%
13 | C[C@H](O)C(=O)C1=Nc2c(nc(N)[nH]c2=O)NC1 | 3.44% (inactive) | 8.97% | 8.64%
14 | O=C(O)C1=CCCN(CCON=C(c2ccccc2)c2ccccc2)C1 | 3.28% (inactive) and 2.71% (inactive) | -11.1% and 10.2% | -9.11% and 11.8%

Reference: PubChem BioAssay (NCATS)
